From PubChem BioAssay AID2330 (Broad Institute, 2010)
In all, about 37,000 compounds went through this assay and about 2,800 (7.6%) were called active. Another 1% or so got no clear call; they are omitted. The full list was thinned out, with actives kept by preference. Unmarked numbers belong to inactive results. Cut-off read from the data, not from the text of the source: active = inhibition above about 80%; inconclusive = no clear call, values can overlap the other calls; inactive = below that.

Experiment: NOMO-1 AML cell viability reduction, primary screen, STK33 inhibitor project, CellTiter-Glo luminescence (AID 2330)
Settings: NOMO-1 AML viability, 72 h, active compounds read high, concentration not given here
With `CCn1c(SCC(=O)O)nnc1-c1ccc(OC)cc1` the inhibition was -32.5%. Work on `CC(C)NC(=O)N(C)C[C@H]1Oc2ccc(NC(=O)CCCCCC(=O)Nc3ccccc3N)cc2CC(=O)N([C@@H](C)CO)C[C@H]1C` yielded an inhibition of 7.18%. With `C[C@@H]1CN([C@@H](C)CO)C(=O)Cc2cc(NC(=O)Cc3ccccc3)ccc2O[C@@H]1CN(C)Cc1ccc(Oc2ccccc2)cc1` the inhibition was 127% (active). For `C[C@@H]1CN([C@H](C)CO)C(=O)c2cccc(NS(=O)(=O)c3ccc(F)cc3)c2O[C@@H]1CN(C)C(=O)Nc1ccc(C(F)(F)F)cc1`, the inhibition was 101% (active). Work on `COC(=O)c1ccccc1NC(=O)CN(c1ccc2c(c1)OCCO2)S(C)(=O)=O` yielded an inhibition of -1.24%. Work on `C[C@H]1CN([C@@H](C)CO)C(=O)c2cccc(NS(=O)(=O)c3cn(C)cn3)c2O[C@@H]1CN(C)C(=O)Nc1ccc(F)cc1` yielded an inhibition of 7.11%. For `C[C@H]1CN([C@@H](C)CO)C(=O)c2cc(NC(=O)Nc3ccc4c(c3)OCO4)ccc2O[C@@H]1CN(C)Cc1ccc(Oc2ccccc2)cc1`, the inhibition was 102% (active). Compound `O=C(Nc1ccccc1)Nc1cc(C2CC2)nn1-c1ccccc1` has an inhibition of 16.4%. Compound `Cc1ccc(C)c(S(=O)(=O)NC(C)C(=O)Nc2ccc(Br)cc2F)c1` (configuration not stated) has an inhibition of 1.68%. For `COc1c(C)c2c(c(O)c1C/C=C(\C)CCC(=O)O)C(=O)OC2`, the inhibition was 139% (active). For `NC(=O)CSc1oc(-c2cccs2)nc1S(=O)(=O)c1ccccc1`, the inhibition was 11.4%. Compound `O=C(Nc1ccc(C23CC4CC(CC(C4)C2)C3)cc1)c1cccs1` has an inhibition of 1.68%. For `COC(=O)c1ccccc1NC(=O)CSc1n[nH]c(-c2ccncc2)n1`, the inhibition was 19.3%. In the case of `O=C(CSc1nnc(-c2ccccc2)c(-c2ccccc2)n1)Nc1ccccc1`, the inhibition is reported as 1.52%. Compound `Cc1ccc(S(=O)(=O)N(C)C[C@H]2Oc3ccc(NS(C)(=O)=O)cc3CC(=O)N([C@@H](C)CO)C[C@H]2C)cc1` has an inhibition of 1.2%. For `Cc1nc2ccccc2n1CC(O)COc1ccc(C2C=CCC2)cc1` (configuration not stated), the inhibition was 85% (active). In the case of `COc1ccc(S(=O)(=O)Nc2ccc3c(c2)CC(=O)N([C@H](C)CO)C[C@H](C)[C@H](CN(C)Cc2ccc(C(F)(F)F)cc2)O3)cc1`, the inhibition is reported as 125% (active). `C[C@@H]1CN([C@@H](C)CO)C(=O)Cc2cc(NC(=O)Cn3cnnn3)ccc2O[C@@H]1CN(C)S(=O)(=O)c1cn(C)cn1` gave an inhibition of -10.4%. `C[C@H]1CN([C@@H](C)CO)C(=O)Cc2cc(NC(=O)Nc3ccccc3)ccc2O[C@H]1CN(C)Cc1ccncc1` showed an inhibition of 19.2%. `C[C@@H]1CN([C@@H](C)CO)C(=O)c2cccc(NC(=O)Nc3ccc(F)cc3)c2O[C@H]1CN(C)C(=O)Nc1ccc(F)cc1` showed an inhibition of -5.44%. In the case of `C[C@@H]1CN([C@H](C)CO)C(=O)Cc2cc(NC(=O)Nc3ccc(F)cc3)ccc2O[C@@H]1CN(C)Cc1ccc2c(c1)OCO2`, the inhibition is reported as 31%. For `C[C@@H]1CN([C@H](C)CO)C(=O)c2cc(NC(=O)Nc3ccc4c(c3)OCO4)ccc2O[C@@H]1CN(C)C(=O)Nc1ccc(F)cc1`, the inhibition was 33.1%.
